For eleven molecules, growth results are on record in PubChem BioAssay (NCI).

Structures are written as SMILES. Several values for one entry are separate records, joined by “and”; a condition that tells them apart may be missing. Equal values may be shown once. The panel holds about 83,000 compounds, 20% with a hit somewhere; the sample as a whole holds those more often.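 Values shown are percent growth following 48 h exposure of cells in 96-well plates to a single concentration of compound; below 10 was considered active.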 Unmarked numbers belong to inactive results. Activity calls are given as the source filed them.

Test systems include DU-145 prostate; K-562 leukemia; MALME-3M melanoma; MDA-MB-231 breast; RXF 393 renal; SF-268 CNS; SF-295 CNS; SF-539 CNS; UACC-257 melanoma; M14 melanoma.
Holding throughout (test): NCI-60 one-dose screen, 48 h (100 = growth as untreated, 0 = no growth, -100 = all killed)
Holding throughout (settings): 10 µM

Consider `COc1ccc2c(ccc3oc([N+](=O)[O-])cc32)c1`, for which the growth in the test on DU-145 prostate was 0.495% (active); with K-562 leukemia, 0.428% (active); in the test on MALME-3M melanoma, -55% (active); in the test on MDA-MB-231 breast, -20.3% (active); with RXF 393 renal, -64.3% (active); in the test on SF-268 CNS it was -6.08% (active). In addition, the growth with SF-295 CNS was -0.437% (active); with SF-539 CNS, -18.7% (active); with UACC-257 melanoma it was -56.9% (active); with M14 melanoma, -40.2% (active).

As to `COS(=O)(=O)c1ccccc1`, the growth with DU-145 prostate is 114%; in the test on K-562 leukemia it was 103%; in the test with MALME-3M melanoma, 111%; in the test with MDA-MB-231 breast it was 123%; with RXF 393 renal, 109%; in the test on SF-268 CNS, 95.9%. For the same molecule, the figures for the growth in the test with SF-295 CNS, in the test on SF-539 CNS and in the test with UACC-257 melanoma were 109%, 101% and 101%, respectively.

As for `O=[N+]([O-])c1ccc(Br)c([N+](=O)[O-])c1`, the growth is 93.4% in the test on DU-145 prostate; 34.6% with K-562 leukemia; 68.6% in the test on MALME-3M melanoma; 88.9% in the test on MDA-MB-231 breast; 102% with RXF 393 renal; 96.8% in the test with SF-268 CNS. Further, the growth is 108% in the test on SF-295 CNS, 98.7% with SF-539 CNS, 74.3% in the test with UACC-257 melanoma and 79.9% in the test on M14 melanoma.

Take `COc1cc(/C=C\[N+](=O)[O-])ccc1O`: the growth with DU-145 prostate is 27.4% and 61.2%; in the test on K-562 leukemia it was 26.5% and 48.1%; in the test with MALME-3M melanoma it was 50.4% and 96.4%; in the test on MDA-MB-231 breast, 91.6% and 83.6%; in the test with RXF 393 renal, 23.2% and 56%; with SF-268 CNS, 75.5% and 87.6%. The growth was 110% and 104% in the test with SF-295 CNS; 70.5% and 83.2% in the test on SF-539 CNS; 61.2% and 90.5% in the test on UACC-257 melanoma; 71.3% and 52.1% in the test with M14 melanoma.

As for `COC(C(=O)C(O)C(C)O)C1Cc2cc3cc(OC4CC(OC(C)=O)C(OC5CC(O)C(OC)C(C)O5)C(C)O4)cc(O)c3c(O)c2C(=O)C1OC1CC(OC2CC(OC3CC(C)(O)C(OC(=O)C(C)C)C(C)O3)C(O)C(C)O2)C(O)C(C)O1` (stereo not given), the growth was -32.2% (active) in the test with DU-145 prostate; -68.4% (active) in the test on K-562 leukemia; -89.1% (active) with MALME-3M melanoma; -26.3% (active) in the test with MDA-MB-231 breast; -24.6% (active) in the test on RXF 393 renal; 2.42% (active) in the test on SF-268 CNS. The growth in the test on SF-295 CNS was -14.4% (active); in the test on SF-539 CNS, -78.2% (active); in the test on UACC-257 melanoma it was -19.1% (active).

As for `CC12OOC(c3ccccc31)c1c2ccc2ccccc12` (stereo not given), the growth in the test on DU-145 prostate is -95.3% (active); in the test with K-562 leukemia, -82.8% (active); in the test with MALME-3M melanoma it was -88.4% (active); in the test with MDA-MB-231 breast, 49.7%; in the test with RXF 393 renal, 67.3%; in the test on SF-268 CNS, 43.1%. In addition, the growth is 82.5% in the test with SF-295 CNS, 83% in the test on SF-539 CNS, -17% (active) in the test with UACC-257 melanoma and -7.71% (active) in the test with M14 melanoma.

Turning to `Oc1c(I)cc(I)cc1I`, the growth in the test on DU-145 prostate was 114%; in the test on K-562 leukemia, 98.6%; in the test with MALME-3M melanoma, 121%; in the test with MDA-MB-231 breast, 93.7%; in the test on RXF 393 renal, 108%; with SF-268 CNS, 104%. In addition, the growth in the test with SF-295 CNS is 110%; in the test with SF-539 CNS, 102%; with UACC-257 melanoma it was 107%.

For the molecule `O=C(CBr)Nc1ccc(Cl)cc1`, the growth in the test on DU-145 prostate is 105%; with K-562 leukemia it was 12.8%; in the test on MALME-3M melanoma, 29.8%; with MDA-MB-231 breast, 64.4%; in the test with RXF 393 renal it was 97.7%; in the test with SF-268 CNS it was 88.9%. Moreover, the growth with SF-295 CNS was 103%; in the test with SF-539 CNS it was 105%; in the test on UACC-257 melanoma, 99.7%; in the test on M14 melanoma it was 67.2%.

On to `COc1cc([C@@H]2c3cc4c(c(O)c3C[C@H]3COC(=O)[C@@H]32)OCO4)cc(OC)c1OC`, for which the growth in the test on DU-145 prostate is -28.2% (active); in the test with K-562 leukemia, 7.73% (active); in the test with MALME-3M melanoma, 40.4%; with MDA-MB-231 breast it was 21%; with RXF 393 renal, 14.3%; with SF-268 CNS, 21.5%. The growth is -22.2% (active) in the test with SF-295 CNS, -18% (active) with SF-539 CNS, 57.5% in the test with UACC-257 melanoma and -66.3% (active) in the test on M14 melanoma.

For `CC(C)(C)OOC(=O)/C=C\C(=O)OOC(C)(C)C`, the growth in the test on DU-145 prostate is 112%; in the test with K-562 leukemia, 104%; with MALME-3M melanoma, 141%; with MDA-MB-231 breast it was 97.5%; with RXF 393 renal it was 105%; in the test with SF-268 CNS, 93.8%. For the same molecule, the growth in the test with SF-295 CNS was 138%; in the test with SF-539 CNS, 93.8%; in the test with UACC-257 melanoma, 99.4%.

Consider `S=C=NCCc1ccccc1`, for which the growth was 44.5% in the test on DU-145 prostate; 20.4% in the test with K-562 leukemia; 88.7% in the test on MALME-3M melanoma; 38.4% with MDA-MB-231 breast; 31.5% in the test on RXF 393 renal; 58.2% with SF-268 CNS. The growth in the test on SF-295 CNS was 115%; in the test with SF-539 CNS it was 29.1%; in the test with UACC-257 melanoma, 88.5%.
